# Bioassay records (PubChem)
# PfHsp90 yeast 2: reduces growth (ATP signal) of yeast expressing P. falciparum Hsp90; S. cerevisiae expressing PfHsp90, BacTiter-Glo ATP, 48 h; yeast lacking PDR1 and PDR3 efflux regulators; inhibition, % at 9.4 µM; 0.32% of 310,000 active; AID 504621;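 active = every replicate shows inhibition above about 80%, whatever the replicate mean, limit read from the data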
# tim10-1 inh: tim10-1 yeast growth inhibition | S. cerevisiae tim10-1 ts strain growth, BacTiter-Glo, 24 h | AID 463190 | inhibition, % at 20 µM | 2.2% of 330,000 active;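 active = inhibition of at least 40%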;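 also: mutant grown at 25 °C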
# NALP1 yeast inh: blocks the NALP1 inflammasome reconstituted in yeast | S. cerevisiae NALP1/ASC/caspase-1 growth, X-gal OD620, 72 h | inhibition, % at 10 µM | 0.61% of 280,000 active | AID 2071; in the data active = inhibition mostly above about 24%, no sharp cut-off; inactive = mostly below about 32%
# tim23-1 inh: inhibits growth of tim23-1 mutant yeast | S. cerevisiae tim23-1 growth, BacTiter-Glo luminescence, 24 h | inhibition, % at 20 µM | 1.3% of 330,000 active | AID 463212;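 active = growth inhibition of the mutant yeast at or above 50%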;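 also: temperature-sensitive mutant grown at 25 °C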
# TIM10 inh: inhibits growth of TIM10 yeast strain; S. cerevisiae TIM10 strain growth, BacTiter-Glo luminescence, 24 h; inhibition, % at 10 µM; 1.4% of 330,000 active;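 active = inhibition of 40% or more at the single tested concentration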;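 also: wild-type TIM10 isogenic control strain grown at permissive 25 °C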
# NLRP3 yeast inh: inhibitors of NALP3 inflammasome in yeast; Yeast reconstituted NLRP3/ASC/caspase-1, beta-gal luminescence, 24 h; inhibition, % at 10 µM; 0.39% of 330,000 active;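 active = inhibition of 50% or more; inactive = inhibition below 50%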
# tim10-1 confirm: tim10-1 yeast growth inhibition, confirmed | S. cerevisiae tim10-1 ts strain growth, BacTiter-Glo, 24 h | shares compounds with tim10-1 inh | 56% of 7,400 active | inhibition, % at 20 µM;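 active = inhibition of yeast growth at or above a set limit in either of two repeat tests at 20 µM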;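 also: tim10-1 mutant grown at permissive 25 °C to find synthetic lethal compounds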
# Numbers stand for hits; - = inactive; . = not tested or not shown; ! = not active in a repeat. Most compounds without a hit are left out; they make up all but 4.1% or so of the library.
SMILES,PfHsp90 yeast 2,tim10-1 inh,NALP1 yeast inh,tim23-1 inh,TIM10 inh,NLRP3 yeast inh,tim10-1 confirm
COc1cccc2sc(N(CCCN(C)C)C(=O)c3ccc(S(=O)(=O)N4CCc5ccccc5C4)cc3)nc12,-,-,-,-,-,-,.
CCOC(=O)c1c(N)nn(C(=O)CC)c1-c1ccccc1,.,-,-,-,-,-,.
Cc1cccc(NC(=S)Nc2cccc3ccccc23)c1,-,45.2,-,-,-,-,-
CC(C)OC(=O)CSc1nnc(-c2cnccn2)n1-c1ccc(Cl)cc1,.,41,-,-,-,-,-
c1ccc(Nc2ccccc2Nc2ccccn2)nc1,.,-,-,-,-,-,.
O=C(c1ccoc1)N1CCC2(CC1)Oc1ccc(Cl)cc1C(=O)C21CC(c2ccc(Cl)cc2)=NO1 (stereo not drawn),-,54,-,-,-,-,41
COC1=C(Nc2ccc(OC)cc2)C(=O)c2ccccc2C1=O,-,40.0,-,-,-,-,-
CN1CCN(CCCN2c3ccccc3Sc3ccc(C(F)(F)F)cc32)CC1,-,42,-,-,-,-,-
O=C(NCCOc1ccccc1)C1CCC(=O)N(C2CCCCCC2)C1 (stereo not drawn),-,-,-,-,-,-,.
CCOC(=O)c1sc(-c2ccc(Br)cc2)cc1N,-,67,-,-,-,-,58
CCCOc1ccc(C(=O)CCC(=O)OCC(=O)Nc2cccc(S(N)(=O)=O)c2)cc1,-,-,.,-,-,-,.
CC(C)(C)c1ccc(C(=O)NCCN2CCOCC2)cc1,-,-,.,-,-,-,.
Cc1ccccc1SCC(=O)Nc1cc(C(F)(F)F)ccc1N1CCOCC1,-,44.1,.,-,-,-,34.4
COc1ccc(NS(=O)(=O)c2cn(C)cn2)c(OC)c1,-,-,-,-,-,-,.
CC(C)c1ccc(NC2CCCN(C(=O)CCN3CCCCO3)C2)cc1 (stereo not drawn),-,-,-,-,-,-,.
Cc1cnc(C(=O)OCC(=O)c2ccc(C)s2)cn1,-,-,.,-,-,-,.
COC(=O)c1sc(NC(=O)COc2cccnc2[N+](=O)[O-])c(C(=O)OC)c1C,.,-,.,-,-,-,.
COc1cc(N=c2ssnc2Cl)c(OC)cc1Cl,91!,42!,-,-,-,-,51
CCCOc1ccc(C(=O)NNC(=S)NC(=O)c2cc(-c3ccccc3)nc3ccccc23)cc1,-,45,-,-,-,-,38
CCOC(=O)C1=C(C)NC(=O)NC1c1ccc(-c2ccc(Cl)cc2)o1 (stereo not drawn),-,-,-,-,-,-,.
N#Cc1ccc(/C=C/C(=O)c2ccccc2)cc1,-,48,-,-,-,-,43
CC(=O)Nc1ccc(Sc2ncnc3scc(-c4ccccc4)c23)cc1,-,-,-,-,-,-,.
Cc1ccc(S(=O)(=O)NCC(=O)OCC(=O)N(C)C2CCS(=O)(=O)C2)cc1 (stereo not drawn),-,-,.,-,-,-,.
CCOc1ccc(Cl)cc1S(=O)(=O)N1CCC(C(=O)N2CCCC2)CC1,-,-,-,-,-,-,.
COc1ccc(CCn2c(C)ccc2C)cc1OC,.,-,-,-,-,-,.
SMILES,PfHsp90 yeast 2,tim10-1 inh,NALP1 yeast inh,tim23-1 inh,TIM10 inh,NLRP3 yeast inh,tim10-1 confirm
COc1ncccc1C(=O)NC1CCCc2c1cnn2-c1ccc(C)c(C)c1 (stereo not drawn),-,52,-,-,-,-,-
CCOC(=O)C1CCN(C2CC(=O)N(c3cccc(Cl)c3)C2=O)CC1 (stereo not drawn),-,42,-,-,-,-,37
Cc1ccc(-n2cccc2/C=C2\C(=N)N3N=C(C(C)C)SC3=NC2=O)cc1,-,42,-,-,-,-,-
Cc1cc(C)c2c(=O)n(CC(=O)N3CCC(N4CCCCC4)CC3)sc2n1,-,-,-,-,-,-,.
Cc1nc(N)sc1-c1csc(Nc2ccc(Cl)cn2)n1,-,57,-,-,-,-,38
OCCNc1ncnc2c1sc1nc(N3CCOCC3)c3c(c12)CCC3,-,49.2,-,-,-,-,-
COc1ccc(-c2cc(C3CC3)nc3sc(C#N)c(N)c23)cc1,-,44,-,-,-,-,57
COc1cc2nc(N3CCNCC3)nc(N)c2cc1OC,-,-,-,-,-,-,.
O=C(NCCC1=CCCCC1)NC12CC3CC(CC(C3)C1)C2,-,41,-,-,-,-,32
CC(C)(C)c1ccc(/C=C(\C#N)C(=O)NCCN2CCOCC2)cc1,.,40,-,-,-,-,33
CCOc1ccccc1NC(=O)CCS(=O)(=O)c1ccc(Br)cc1,-,41,-,-,-,-,39
CCOC(=O)c1cc(NC(=O)Nc2ccccc2OC)c(C)nc1C,-,41.1,-,-,-,-,-
Cc1cc(C)c2c(C)[nH]nc2n1,.,-,-,-,-,-,.
CC(C)Cc1nc(SCC(=O)N2CC(C)OC(C)C2)c2c(=O)n(C)c(=O)n(C)c2n1 (stereo not drawn),-,-,-,-,-,-,.
CCCCCCc1cc2cc(C(N)=O)c(=N)oc2cc1O,.,42.2,-,-,-,-,-
CC(=O)c1ccc(OC(=O)Cc2cccc3ccccc23)cc1,-,46.1,-,-,-,-,36.2
CCCCCCN1C(=O)CC(NC(=O)OCC2c3ccccc3-c3ccccc32)C/C=C\C1C(C)C (stereo not drawn),-,-,.,-,-,.,.
O=C(NCc1cccnc1)C1CCC(CNS(=O)(=O)c2cccc3nsnc23)CC1 (stereo not drawn),-,-,.,-,-,-,.
O=C(CSc1nc2ncccc2[nH]1)Nc1ccccc1-c1ccccc1,-,-,-,-,-,-,.
COc1cc2c(cc1Cl)/C(=C\CCN(C)C)c1ccccc1S2,-,40.1,-,-,-,-,-
COc1ccc(/C=N\NC(=O)c2ccccc2OC)cc1COc1ccccc1C,-,-,-,-,-,-,.
CN(C(=S)Oc1ccc(C(=O)Nc2ccccc2)cc1)c1ccccc1,-,51.4,-,-,-,-,-
OCC1CCCN(c2nc(CN3CCCCC3)nc3scc(-c4ccccc4)c23)C1 (stereo not drawn),-,40,-,-,-,-,-
CCCn1c(N)c(C(=O)CSc2nc(C3CC3)n(-c3ccccc3)n2)c(=O)[nH]c1=O,-,-,.,-,-,-,.
COc1ccc(N2CCN(C(=O)CSc3nnc(-c4cc5ccccc5cc4O)n3C)CC2)cc1,-,45,-,-,-,-,-
Cc1ccc(S(=O)(=O)CCC(=O)N2CCN(c3ccc([N+](=O)[O-])cc3)CC2)cc1,-,-,-,-,-,-,.
CSCCC(NC(=O)c1ccccc1)C(=O)NCCc1ccccc1 (stereo not drawn),-,-,-,-,-,-,.
COc1ccc(-n2c(Cc3cccn3C)nnc2SCC(=O)Nc2ccc(Cl)cc2)cc1,-,42,-,-,-,-,-
COc1ccc2[nH]c(=O)cc(C(=O)O)c2c1,-,-,-,-,-,-,.
Cc1cc(C(=O)N/N=C/c2c(C)nn(-c3ccccc3)c2C)n[nH]1,-,-,-,-,-,-,.
